Experimental data from the supplement of paper PMC9694430.
Values joined by “and” are separate entries in the source; they are usually repeats but may differ in a detail not shown here. Equal values may be shown once. Where a name gives a salt, the structure may show the parent alone.

What was measured:
Test in all cases: thermal shift delta Tm vs DMSO control; higher = stronger stabilization (binding)
Conditions in all cases: 12.5 µM; protein concentration 2 µM
[1] = test system: LOC_OS04G57630-cb004
Method in brief: (§1)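 Compounds dissolved in DMSO were added to purified rice kinase domain constructs, which had been expressed in E. coli, for differential scanning fluorimetry. Each well held 19.5 μl of 2 μM kinase in 100 mM potassium phosphate pH 7.5, 150 mM NaCl, 10% glycerol and 5 × SYPRO Orange. Fluorescence was followed from 25°C to 95°C at a rate of 0.05°C/s. Shifts in Boltzmann-fitted melting temperature are triplicate means relative to DMSO-only protein.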

[2] = test system: LOC_OS05G07850-cb002
Method in brief: as §1

[3] = test system: LOC_OS05G16824-cb004
Method in brief: as §1

[4] = test system: LOC_OS05G28520-cb001
Method in brief: as §1

[5] = test system: LOC_OS05G30820-cb001
Method in brief: as §1

[6] = test system: LOC_OS05G43570-cb004
Method in brief: as §1

[7] = test system: LOC_OS06G16330-cb003
Sequence of LOC_OS06G16330-cb003 (as listed by the source): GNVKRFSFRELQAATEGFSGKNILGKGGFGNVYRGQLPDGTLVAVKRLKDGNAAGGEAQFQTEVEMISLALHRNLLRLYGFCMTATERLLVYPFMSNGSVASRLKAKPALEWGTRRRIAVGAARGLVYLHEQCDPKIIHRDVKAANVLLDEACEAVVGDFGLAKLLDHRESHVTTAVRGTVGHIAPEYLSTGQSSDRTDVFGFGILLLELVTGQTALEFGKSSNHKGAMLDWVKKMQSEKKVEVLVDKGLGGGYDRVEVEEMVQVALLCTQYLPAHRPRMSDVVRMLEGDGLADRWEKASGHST
Method in brief: as §1

[8] = test system: T1, LOC_OS06G22820-cb001
T1 sequence (whole entry): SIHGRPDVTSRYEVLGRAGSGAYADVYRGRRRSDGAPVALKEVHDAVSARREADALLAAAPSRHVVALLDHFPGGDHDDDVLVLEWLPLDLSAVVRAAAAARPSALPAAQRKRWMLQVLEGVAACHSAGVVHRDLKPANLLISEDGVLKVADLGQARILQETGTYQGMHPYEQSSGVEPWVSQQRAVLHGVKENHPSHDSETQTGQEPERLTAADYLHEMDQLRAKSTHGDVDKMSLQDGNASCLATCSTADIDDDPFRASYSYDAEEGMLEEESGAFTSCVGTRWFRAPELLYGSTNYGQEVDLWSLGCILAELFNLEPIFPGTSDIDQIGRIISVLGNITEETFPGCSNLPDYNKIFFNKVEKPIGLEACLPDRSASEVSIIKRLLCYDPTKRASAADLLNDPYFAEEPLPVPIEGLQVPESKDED
Method in brief: as §1

[9] = test system: LOC_OS07G06570-cb004
Method in brief: as §1

[10] = test system: LOC_OS07G07230-cb001
Method in brief: as §1

SMILES | thermal shift delta Tm [1] | thermal shift delta Tm [2] | thermal shift delta Tm [3] | thermal shift delta Tm [4] | thermal shift delta Tm [5] | thermal shift delta Tm [6] | thermal shift delta Tm [7] | thermal shift delta Tm [8] | thermal shift delta Tm [9] | thermal shift delta Tm [10]
CN1CCC(CNc2ccc3ncc(-c4cccc(OC(F)(F)F)c4)n3n2)CC1 [SGI-1776 free base] | 1.46 °C | 12 °C | 3.25 °C | 0.98 °C | 0.86 °C | 0.36 °C | 3.37 °C | 0.41 °C | 0.32 °C | 0.72 °C
O=c1cc(-c2cccc3c2Sc2ccccc2S3)oc(N2CCOCC2)c1 | -0.22 °C | 0.85 °C | 0.1 °C | 0.74 °C | 0.44 °C | 0.13 °C | -0.34 °C | 0.79 °C | 0.35 °C | -0.3 °C
CNC(=O)Nc1ccc(-c2nc(N3CC4CCC(C3)O4)c3cnn(C4CCC5(CC4)OCCO5)c3n2)cc1 | 0.62 °C | 0.66 °C | -1.09 °C | 0.58 °C | 0.69 °C | 0.65 °C | -0.11 °C | 0.61 °C | 0.67 °C | 0.15 °C
Cc1cc(Nc2nc(N[C@@H](C)c3ccc(F)cc3)c(C#N)cc2F)n[nH]1 | 0.47 °C | 11.9 °C | 8.62 °C | -0.1 °C | 1.2 °C | 0.67 °C | 8.11 °C | -0.41 °C | 0.19 °C | 0.12 °C
O=C(NC1CCNCC1)c1n[nH]cc1NC(=O)c1c(Cl)cccc1Cl | -0.08 °C and 0.55 °C | 0.37 °C and 0.45 °C | -3.35 °C and -1.47 °C | 0.1 °C and 0.64 °C | 0.56 °C and 0.5 °C | 0.07 °C and 0.69 °C | -0.07 °C and 0.05 °C | 0.77 °C and 1.12 °C | 0.44 °C and 0.91 °C | 0.04 °C and 0.01 °C
O=C(NCCCNc1nc(Nc2cccc(NC(=O)N3CCCC3)c2)ncc1I)c1cccs1 | 5.69 °C | 12.1 °C | 10.4 °C | 0.99 °C | 3.99 °C | 1.24 °C | 9.95 °C | 0.36 °C | 0.51 °C | 0.21 °C
Cc1ccc(NC(=O)c2ccc(CN3CCN(C)CC3)cc2)cc1Nc1nc(-c2cccnc2)cs1 [Masitinib (AB1010)] | -0.19 °C | 0.62 °C | -4.62 °C | 0.59 °C | 0.34 °C | 0.52 °C | -0.18 °C | 0.52 °C | 0.98 °C | 0.23 °C
N#CC[C@H](C1CCCC1)n1cc(-c2ncnc3[nH]ccc23)cn1 | 0.1 °C | 6.97 °C | 1.27 °C | 0.17 °C | 0.76 °C | 1.05 °C | 3.75 °C | 0.57 °C | 1.16 °C | -0.53 °C
Cn1cnc2c(F)c(Nc3ccc(Br)cc3Cl)c(C(=O)NOCCO)cc21 [Selumetinib (AZD6244)] | -0.08 °C | -0.01 °C | -2 °C | 0.43 °C | 0.51 °C | 0.42 °C | 0.02 °C | 0.61 °C | 0.8 °C | 0.42 °C
COc1cc2ncnc(Nc3ccc(O)c(Br)c3)c2cc1OC | 0.28 °C | 12 °C | -0.59 °C | 0.86 °C | 0.54 °C | 0.23 °C | 5.86 °C | 0.8 °C | 1.76 °C | 0.01 °C
CN1CCN(c2ccc3nc(-c4c(N)c5c(F)cccc5[nH]c4=O)[nH]c3c2)CC1 [Dovitinib (TKI-258) Dilactic Acid] | 3.62 °C | 8.93 °C | 15.7 °C | 1.54 °C | 1.04 °C | 1.01 °C | 6.51 °C | 0.63 °C | 1.1 °C | 0.06 °C
CCn1nc(C2CCN(C(=O)CCO)CC2)nc1-c1cnc(N)c(-c2nnc(C(C)(C)C)o2)n1 | 0.47 °C | 8.76 °C | 1.95 °C | 0.66 °C | 0.58 °C | 0.43 °C | 5.59 °C | 0.93 °C | 0.86 °C | 0.4 °C
CO[C@H]1C[C@@H]2CC[C@@H](C)[C@@](O)(O2)C(=O)C(=O)N2CCCC[C@H]2C(=O)O[C@H]([C@H](C)C[C@@H]2CC[C@@H](OCCO)[C@H](OC)C2)CC(=O)[C@H](C)/C=C(\C)[C@@H](O)[C@@H](OC)C(=O)[C@H](C)C[C@H](C)/C=C/C=C/C=C/1C [Everolimus (RAD001)] | -0.03 °C | -0.04 °C | 1.13 °C | 0.62 °C | 0.41 °C | 0.57 °C | 0.13 °C | 1.04 °C | 0.88 °C | -1.46 °C
C=CC(=O)N1CCN(CCCn2c(=O)c(-c3c(Cl)c(OC)cc(OC)c3Cl)cc3cnc(NC)nc32)CC1 | 0.34 °C | 0.01 °C | 3.63 °C | -0.19 °C | 0.06 °C | 0.18 °C | -0.29 °C | 0.15 °C | 0.73 °C | 1.75 °C
CN(C)CCOc1ccc(-c2nc(-c3ccncc3)c(-c3ccc4c(c3)CC/C4=N\O)[nH]2)cc1 | 0.24 °C | 1.09 °C | -2.35 °C | -0.03 °C | 0.65 °C | 0.64 °C | -0.3 °C | 0.47 °C | 0.49 °C | 0.18 °C
CCCCCCCCc1ccc(CCC(N)(CO)CO)cc1 [Fingolimod (FTY720) HCl] | -0.4 °C | 1.83 °C | -4.01 °C | -0.43 °C | -0.07 °C | -1.13 °C | -1.94 °C | 0.07 °C | 0.28 °C | -1.48 °C
C=CC(=O)Nc1ccc2ncnc(Nc3cccc(Br)c3)c2c1 | 0.39 °C | 0.86 °C | -2.41 °C | -0.05 °C | 0.56 °C | 0.31 °C | -0.95 °C | 0.64 °C | 0.91 °C | 0.32 °C
CC(C)=CC[C@@H](O)C1=CC(=O)c2c(O)ccc(O)c2C1=O [Shikonin] | -1.93 °C | -1.47 °C | -0.18 °C | 1.58 °C | 0.18 °C | 0.09 °C | -1.68 °C | -0.26 °C | 7.3 °C | 0.21 °C
CC(=O)O/N=C1/C(c2c(O)[nH]c3cc(Br)ccc23)=Nc2ccccc21 [BIO-acetoxime] | 0.24 °C | 7.48 °C | 4.45 °C | -0.58 °C | 1.03 °C | -0.53 °C | 2.52 °C | -0.05 °C | 0 °C | 0.92 °C
